Screening results deposited in PubChem BioAssay by National Center for Advancing Translational Sciences (NCATS).
HPGD inh: blocks human HPGD enzyme activity; P15428; purified HPGD, NADH fluorescence kinetic, PGE2 substrate; Potency, µM, for the others: top-dose activity change, negative = inhibition, actives largely listed as inhibitors; 150,000 tested, 4.3% active; AID 894; active means well fitted inhibition curve with a large enough effect, not every such curve was filed as active; inconclusive means small, poorly fitted or top-dose-only effect, or another doubt; inactive means no such curve, though single readings can be large or run the other way; further: potency means the concentration at half of the fitted maximal effect
Target sequence (P15428 whole entry, looked up): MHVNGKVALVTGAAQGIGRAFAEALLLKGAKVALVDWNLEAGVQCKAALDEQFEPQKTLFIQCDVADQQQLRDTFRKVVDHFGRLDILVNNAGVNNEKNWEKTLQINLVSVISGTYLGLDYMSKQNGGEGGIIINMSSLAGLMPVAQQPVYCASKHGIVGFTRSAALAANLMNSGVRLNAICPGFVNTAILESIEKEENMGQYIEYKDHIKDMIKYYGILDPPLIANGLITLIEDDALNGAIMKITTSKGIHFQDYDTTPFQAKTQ
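NADH formation kinetics: reaction with 30 uM PGE2 and 1 mM NAD+ (final), 20 nM enzyme, Tris-HCl pH 8 with Tween 20, after 15 min compound preincubation at room temperature. Fluorescence change, last versus first of five reads.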
PNC assembly inh: perinucleolar compartment assembly inhibition. 140,000 tested, 3.1% active. PC3M PTB-GFP, PNC prevalence imaging, 16 h; hits give low values. activity change (PNC), negative = inhibition, % at 10 µM. AID 2417;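 active means readout at or below -70, meaning at least 70% loss of cells showing the perinucleolar compartment, a nuclear body marking cancer cells; inconclusive means readout between -30 and a set limit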;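 further: plate controls were DMSO wells for no effect and camptothecin positive control wells for full effect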
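Compounds are pinned in duplicate onto adhered PC3M cells stably expressing GFP-tagged PTB and incubated 16 h at 37 C. Cells are then fixed, nuclei stained with Hoechst, and PNC-positive cells counted.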
15-hLO-2 inh: inhibitors of human 15-lipoxygenase 2 (ALOX15B) | 110,000 tested, 0.56% active | Potency, µM (highest dose often 57.1 µM), for the others: at the highest dose activity change, negative = inhibition, most hits filed as inhibitors | purified 15hLO-2, xylenol orange hydroperoxide absorbance | O15296; further: potency means the concentration at half of the fitted maximal effect; nearly all actives have a fitted effect of over 60% in size
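Screening format was qHTS against 50 nM purified 15hLO-2 in Hepes pH 7.5 with detergent. Activity follows hydroperoxide formation from 45 uM arachidonic acid, measured as 573:405 nm absorbance ratio of the ferric-xylenol orange complex.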
IMPase Li inh: IMPase inhibition in cells with lithium potentiation. 210,000 tested, 0.35% active. CHO-M1 cells, IP1 TR-FRET (IP-One), carbachol + lithium. Potency, µM (top dose mostly 59.4 µM), for inactives: at the highest dose activity, negative = IMPase inhibition, most hits filed as inhibitors;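 further: IP1 builds up when IMPase is blocked and the TR-FRET signal falls; potency means the concentration at half of the fitted maximal effect; plate controls were basal vehicle for no effect and high inhibitor control for full effect; nearly all actives have a fitted effect of over 50% in size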
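Readout is a homogeneous TR-FRET IP1 immunoassay (Ex 320, Em 665 and 620), where raised cytosolic IP1 lowers signal. Cells were CHO-M1 treated 30 min at 37C with test compounds plus a little lithium; AC50 values came from Hill-equation fitting.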
IMPase inh: IMPase inhibition in cells. P97697. CHO-M1 cells, IP1 accumulation, HTRF TR-FRET ratio. inhibition (IP1 accumulation), % at 46.1 µM. 120,000 tested, under 10 active. AID 901; active means well fitted curve in the direction sought with a large enough effect in the signal ratio, not every such curve was filed as active; inconclusive means small, poorly fitted or top-dose-only effect, or a change in a side signal; inactive means no such curve, though single readings can be large or run the other way; the % refers to the signal ratio;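 further: cells stimulated with carbachol in lithium chloride buffer; plate controls were DMSO basal wells for no effect and reference inhibitor wells for full effect; higher means more IMPase inhibition seen as more IP1 and lower FRET ratio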
Target sequence (P97697 whole entry, looked up): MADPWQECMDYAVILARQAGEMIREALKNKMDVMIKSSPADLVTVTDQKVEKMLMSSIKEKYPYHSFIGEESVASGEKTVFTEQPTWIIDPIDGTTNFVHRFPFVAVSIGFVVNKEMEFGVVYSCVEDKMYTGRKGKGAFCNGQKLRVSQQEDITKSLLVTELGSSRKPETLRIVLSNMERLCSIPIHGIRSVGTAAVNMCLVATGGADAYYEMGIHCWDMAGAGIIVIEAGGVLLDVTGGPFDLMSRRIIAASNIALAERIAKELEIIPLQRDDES
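Cellular IMPase inhibition is scored as a rise in cytosolic IP1, detected by competitive TR-FRET between d2-labelled IP1 and a europium anti-IP1 antibody. M1-expressing CHO cells were stimulated with carbachol for 30 min at 37C, with lithium (50 mM LiCl) present in the buffer.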
ALOX12 inhib: 12-hLO (ALOX12) enzyme inhibition; Potency, µM (top dose mostly 57.1 µM), inactives show top-dose activity change, negative = inhibition, actives largely listed as inhibitors; P18054; purified 12-hLO, xylenol orange hydroperoxide absorbance; 150,000 tested, 0.12% active; further: potency means the concentration at half of the fitted maximal effect; nearly all actives have a fitted effect of over 55% in size
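Xylenol orange chromogenic assay: hydroperoxide from 12hLO oxidises Fe(II), giving red-shifted Fe(III)-XO absorbance. Conditions: 150 nM enzyme, 40 uM arachidonic acid, 25 mM Hepes pH 7.0, 0.01% Triton X-100, 30 min, room temperature.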
The depositor's hits bear a star; ? = inconclusive; / = not tested or not shown; [ ] = remark or other dose. A selection: hits, their analogues and other compounds. The true share with any hit is near 5.4%. Unless noted, the call rests on the fitted dose curve; in most records, active means well fitted curve in the direction sought with a large enough effect; inconclusive means small, poorly fitted or top-dose-only effect, or another doubt; inactive means no such curve, though single readings can be large; an effect the other way counts as inactive or inconclusive. Unless noted, on the % scale 0 is the no-effect control and ±100 the full control effect.

SMILES	HPGD inh	PNC assembly inh	15-hLO-2 inh	IMPase Li inh	IMPase inh	ALOX12 inhib
CCc1c(C(=O)NN2C(=O)C3CCCCC3C2=O)csc1C (centres undefined)	-10.3%	39.6	/	0.6%	/	3.4%
CC(C)CCNC(=O)Cc1c(C(=O)O)[nH]c2ccc(Cl)cc12	/	0.0	-2.7%	/	-0.7	-4.5%
NC(=O)/N=C(\N)NC(=O)c1ccccc1	-7.1%	/	-3.6%[11.4 µM]	-4.9%	/	-4.1%[11.4 µM]
O=C(O)c1ccc(B(O)O)cc1	-4.9%	/	-3.0%	-2.9%	/	-0.3%
Cc1c(C(=O)N2CCOCC2)[nH]c2c1C(=O)CC(c1ccccc1Cl)C2 (centres undefined)	-17.1%	-84.4*	-9.5%	29.2%[38.3 µM]	7.4	-4.5%
COc1ccccc1NC(=O)C1=C(C)Nc2nnnn2C1c1cc(Br)c(O)c(OC)c1 (centres undefined)	/	/	/	/	2.6	/
O=C(NC1CC1)C1CCCN1C(=O)NC1CCCCC1 (centres undefined)	/	/	/	-4.4%	/	/
Cc1ccc(C(=O)NCCSC(C)(C)C)cc1	-22.8%	15.5	-10.0%	-6.5%[38.3 µM]	-0.2	-1.1%
CCCCNC(=O)N(C)c1nc2ccccc2s1	/	/	/	11.1%	/	/
CCCCNC(=O)c1ccc(Cc2nc3ccccc3[nH]2)cc1	-5.0%	/	/	/	/	4.0%
COc1cc(C(=O)NNC(=O)NC2CCCCC2)cc(OC)c1OC	-0.7%	-119.9*	-2.4%[11.4 µM]	13.0%[38.3 µM]	-17.1[1.84 µM]	0.6%
COC(=O)c1sccc1NC(=O)C1CC=CCC1C(=O)O (centres undefined)	-26.2%	?	-1.7%	10µM*	?	-8.9%
O=C(Nc1cnn(Cc2ccc(Cl)c(Cl)c2)c1)c1nc2ncccn2n1	20µM*	20.8	-9.0%	-2.4%[38.3 µM]	6.2	-7.7%
Cc1csc(SCC(=O)NC23CC4CC(CC(C4)C2)C3)n1	28.2µM*	33.1	-0.1%	21.9%[38.3 µM]	0.5	5.3%
O=C(c1csnn1)N1CCC2(CC1)CCN(C(c1ccccc1)c1ccccc1)CC2	-11.6%	/	7.5%	15.2%	/	-1.2%
Cc1cc(OC(=O)c2ccccc2Br)cc(=O)n1C	12.6µM*	22.6	3.3%	-14.8%[38.3 µM]	1.2	-0.6%
C=CC1=C(C)C2=NC1=CC1=NC(=CC3=NC(=CC4=NC(=C2)C(C)=C4CCC(=O)O)C(CCC(=O)O)=C3C)C(C=C)=C1C.[Zn]	?	/	12.6µM*	-23.0%	-17.1	?
COC(=O)c1ccccc1NC(=O)/C=C/C(=O)O	-9.0%	-83.5*	/	-10.2%	/	-0.6%
CC1CCN(S(=O)(=O)c2cn(CC(=O)Nc3ccc(F)c(Cl)c3)c(=O)c3ccccc23)CC1	/	/	/	/	3.1	/
N#CCCn1c(=O)c(-c2ccc(F)cc2)nc2cnc(N3CCNCC3)nc21	/	/	6.7%	-11.9%	/	/
Cc1ccc(NC(=O)c2cc(S(=O)(=O)N3CCOCC3)c(Cl)cc2Cl)cc1	/	/	/	/	-6.2	/
N[C@@H](Cc1[nH]nc2ccccc12)C(=O)O	-3.6%	/	4.7%[11.4 µM]	0.1%	/	0.2%[11.4 µM]
CCc1nnc(NC(=O)CSc2nc(C3CCCCC3)nc3ccccc23)s1	2.1%	-9.2	-2.6%	7.94µM*	?	0.6%
COc1ccc(-c2n[nH]c(=S)n2C2CCCCC2)cc1	17.8µM*	?	-17.5%	-4.5%[38.3 µM]	1.8	-26.5%
Cc1ccc2oc3c(c(=O)c2c1)C(c1ccccc1F)N(CCCN1CCOCC1)C3=O (centres undefined)	/	/	/	/	-2.5	/
COc1ccc(/C=C/C(=O)OCC(=O)NCC2CCCO2)cc1 (centres undefined)	-22.2%	-81.6*	/	0.6%	/	1.0%
CCOC(=O)c1cnc2c(C)c(Cl)ccc2c1Nc1ccc(N2CCOCC2)cc1	/	/	/	/	-6.7	/
COC(=O)c1cc(C)sc1NC(=O)CCCC(=O)O	-12.8%	-118.5*	4.5%	17.8%[38.3 µM]	3.4	0.0%
